# From PubChem BioAssay (NCI)
# The panel holds about 83,000 compounds, 20% with a hit somewhere; the sample as a whole holds those more often.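 48-hour exposure, single concentration, 96-well plates; percent growth endpoint where 0 means no net growth. Active: below 10.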 A number with no mark means an inactive call. Calls of active or inactive are those of the source.
# How the values were obtained:
# Assay in all cases: NCI-60 one-dose screen, 48 h (100 = growth as untreated, 0 = no growth, -100 = all killed)
# UO-31 renal = conditions: 10 µM unless noted
# TK-10 renal = conditions: 10 µM unless noted
# ACHN renal = conditions: 10 µM unless noted
# CAKI-1 renal = conditions: 10 µM unless noted
# A498 renal = conditions: 10 µM unless noted
# CCRF-CEM leukemia = conditions: 10 µM unless noted
# MOLT-4 leukemia = conditions: 10 µM unless noted
# RPMI-8226 leukemia = conditions: 10 µM unless noted
# OVCAR-8 ovarian = conditions: 10 µM unless noted
# OVCAR-5 ovarian = conditions: 10 µM unless noted
# OVCAR-4 ovarian = conditions: 10 µM unless noted
# SK-OV-3 ovarian = conditions: 10 µM unless noted
# IGROV1 ovarian = conditions: 10 µM unless noted
# OVCAR-3 ovarian = conditions: 10 µM unless noted
# HS 578T breast = conditions: 10 µM
# NCI/ADR-RES ovarian = conditions: 10 µM unless noted
# SN12C renal = conditions: 10 µM unless noted
# SR leukemia = conditions: 10 µM unless noted
SMILES,growth (UO-31 renal),growth (TK-10 renal) [%],growth (ACHN renal),growth (CAKI-1 renal) [%],growth (A498 renal),growth (CCRF-CEM leukemia),growth (MOLT-4 leukemia),growth (RPMI-8226 leukemia),growth (OVCAR-8 ovarian),growth (OVCAR-5 ovarian),growth (OVCAR-4 ovarian) [%],growth (SK-OV-3 ovarian),growth (IGROV1 ovarian),growth (OVCAR-3 ovarian),growth (HS 578T breast),growth (NCI/ADR-RES ovarian),growth (SN12C renal) [%],growth (SR leukemia)
COc1ccc(OC)c(Nc2nc(-c3c(C)nc4sccn34)cs2)c1,77.8%,98,79.5%,73.7,30.7%,38.1%,9.57% (active),41.9%,74.5%,97.9%,78,103%,90.8%,94.7%,73.1%,77.8%,–,–
CCOc1cccc(/C=N/NC(=O)c2ccc(Nc3ccnc(C(F)(F)F)c3)cc2)c1O,–,28.4,3.84% (active),13.8,-2.13% (active),-30.8% (active),–,-23.6% (active),24.7%,13.9%,31.3,10.9%,-9.15% (active),24.6%,11.3%,49.3%,40.7,68.7%
CCCCn1c(C)nc2cc(Nc3nc(Cl)nc4nc[nH]c34)ccc21,64.6%,73.5,85.8%,76.1,26%,78%,–,65.4%,84.2%,80.6%,78.9,80%,70.7%,91.6%,52.7%,94%,–,66.7%
COc1ccc(Nc2ncnc3c2sc2nc(C)cc(C)c23)cc1,91.5%,115,97.2%,99.2,91%,–,95.9%,101%,95%,93.1%,95.2,118%,99.4%,113%,93%,108%,99.7,–
Fc1ccc(-c2ccnc3nc(-c4ccncc4)nn23)cc1,84.5%,96.6,104%,92.1,83.8%,–,94.9%,98.5%,96.5%,100%,109,104%,104%,105%,113%,106%,110,–
N#Cc1c(NN)n(C2OC(CO)C(O)C2O)c2ncnc(N)c12 (configuration not stated),-23.5% (active),11.2,7.45% (active),–,-17.8% (active),-22.3% (active),–,–,0.0898% (active),17%,14,2.07% (active),-65.7% (active),-42.3% (active),9.12% (active),6.9% (active),–,–
Nc1nonc1-c1nc2ccccc2n1Cc1ccc(F)cc1,42.9%,55.9,68.1%,35.9,42.1%,–,30%,64.4%,76.7%,80.4%,66.9,54.4%,48.7%,48.5%,53.6%,36.8%,62.4,22.3%
NS(=O)(=O)c1ccc(N2N=C(c3cccs3)CC2c2ccccc2O)cc1 (configuration not stated),34.9%,23.5,15.9%,24.2,-13.2% (active),–,8.13% (active),7.41% (active),9.96% (active),9.55% (active),60.8,6.78% (active),12.7%,-20.6% (active),17.3%,27.3%,16.5,1.1% (active)
Cc1ccc(S(=O)(=O)NC(CCC(=O)Nc2ccc(Cl)cc2)C(=O)Nc2ccc(Cl)cc2)cc1 (configuration not stated),38.2%,25.7,30%,41.9,-0.58% (active),4.45% (active),–,13.5%,–,67.8%,26.3,26.2%,34.6%,7.96% (active),29.8%,39.6%,39.8,-18.2% (active)
Cc1cc(Cl)c2ccc(N(C)C)cc2n1,–,109,97.6%,93,92.6%,95.9%,84.7%,97%,102%,105%,105,97.4%,106%,104%,96.9%,104%,98,87.3%
CCCCCCCCCCCCCCCc1cc(O)ccc1[N+](=O)[O-],58.6%,112,91.9%,72.9,98%,–,32.2%,36.3%,76.9%,94%,87.2,92%,73.9%,87.7%,82.1%,77.1%,75.5,74.5%
